Only some compounds are listed: those with a hit (about 1.3% of all), similar ones and a draw of the others.
NADH coupling: inhibitors of PK/LDH coupling enzymes, profiling panel, artefact control, biochemical, MLSMR library | coupled PK/LDH NADH assays, four targets | IC50, µM (titrated, usually from 10 µM), inactives show top-dose inhibition | actives 0.02% (n = 65,000) | AID 774, 2007;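 active = single-dose screening hits from any of four coupled enzyme assays that gave an IC50 when retested across doses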;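 note: the DPM-DC format reads NADH fluorescence rather than 340 nm absorbance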
Spn MK inh: S. pneumoniae MK inhibitors, primary screen, biochemical, PK/LDH-coupled NADH absorbance. mevalonate kinase [Streptococcus pneumoniae D39]. purified MK, PK/LDH-coupled NADH absorbance 340 nm. inhibition, % at 10 µM. actives 0.48% (n = 65,000). AID 555, 2006;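 active = ranked among the strongest by inhibition in the single 10 µM screen, a fixed top-ranked set picked for dose follow-up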
PMK inhibit: S. pneumoniae PMK inhibitors, primary screen, biochemical, mevalonate pathway, pilot trial included; phosphomevalonate kinase (Streptococcus pneumoniae D39); purified PMK, PK/LDH-coupled NADH absorbance 340 nm; inhibition, % at 10 µM; actives 0.49% (n = 65,000);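 active = top-ranked compounds by inhibition in the single 10 µM screen, taking a fixed number of the strongest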;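 note: 0% = full reaction with DMSO carrier and 100% = background rate without enzyme reaction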
DPM-DC inhibit: S. pneumoniae DPM-DC inhibitors, primary screen, biochemical, PK/LDH-coupled NADH fluorescence. diphosphomevalonate decarboxylase (Streptococcus pneumoniae D39). AID 556, 2006. actives 0.49% (n = 65,000). calls only at 10 µM. purified DPM-DC;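 active = the 320 compounds with the highest percent inhibition in the single-dose primary screen, excluding strongly autofluorescent ones, cut at about 32% in these data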;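 note: kinetic rate of NADH fluorescence loss reporting ADP formed by the decarboxylase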
Active calls of the source: *; i = inactive; . = no result given; + = active, no number.

SMILES	NADH coupling	Spn MK inh	PMK inhibit	DPM-DC inhibit
CS(=O)(=O)N(CC(=O)NCCC1=CCCCC1)c1ccc2c(c1)OCO2	6.0%	7.0	10.0	i
O=c1cc(O)c2c(=O)[nH]c(=O)n(-c3ccccc3)c2[nH]1	10.0%	4.0	25.0*	i
CCOc1ncccc1C(=O)OCC(=O)c1c(N)n(C)c(=O)n(C)c1=O	5.0%	14.0	0.0	i
CCOc1cccc(OCCCCN2CCCCC2)c1	14.0%	29.0	12.0	i
Cc1ccccc1OCCCN1CCCC1	14.0%	43.0*	0.0	i
CCOC(=O)c1c(C)n(OCc2ccccc2)c2ccc3c(no[n+]3[O-])c12	4.0%	7.0	6.0	+
Cc1ccc(-c2c3c(=O)n(C)c(=O)n(C)c3c3c(C)cc(C)nn23)cc1	6.0%	6.0	11.0	i
Cc1nnc(SCC(=O)Nc2ncc(Cc3ccc(F)cc3)s2)n1N	34.0%	32.0	44.0*	i
O=C(c1ccccc1)c1ccc(OCC(O)CN2CCCCC2)cc1 (stereo not drawn)	3.0%	9.0	0.0	i
O=S(=O)(Nc1ccc(-c2nc3cccnc3s2)cc1)c1cccs1	10.0%	5.0	14.0	.
O=C(COC(=O)c1cccc(NC(=O)c2ccco2)c1)c1ccc(Br)cc1	0.0%	0.0	0.0	i
CCN(CC)CCNC(=O)CCn1c(=S)[nH]c2cc3c(cc2c1=O)OCO3	2.0%	1.0	7.0	i
CCOC(=O)c1ccc(NC(=O)CSc2nc(C)cc(=O)[nH]2)cc1	16.0%	14.0	26.0*	i
Nc1nnc(CCS(=O)(=O)c2cc(Cl)ccc2Cl)s1	18.0%	53.0*	0.0	i
CNC(=O)C1CC(=O)N(Cc2ccc3c(c2)OCO3)C(=Nc2ccc(OC)cc2)S1 (stereo not drawn)	9.0%	0.0	27.0*	i
C[C@]12CC[C@@H]3c4ccc(OS(=O)(=O)O)cc4CC[C@H]3[C@@H]1CCC2=O	8.0%	6.0	+	i
CCc1nn(C(C)C(=O)NC(C)CCc2ccco2)c(=O)c2cc3occc3n12 (stereo not drawn)	11.0%	0.0	27.0*	i
CC(C)OC(=O)CC1=NC(=O)CS1	5.0%	15.0	0.0	i
CCOC(=O)c1cncc(NC(=O)c2ccccc2)c1	20.0%	8.0	16.0	+
COc1cc(OC)nc(NC(=O)NS(=O)(=O)c2ccc(OC(F)(F)F)cc2)n1	12.0%	0.0	25.0*	i
N#Cc1ccc(-c2cccnc2)nc1SCC(=O)Nc1sc2c(c1C#N)CCC2	45.0%	62.0*	47.0	i
COCCNC(=O)C1CCN(S(=O)(=O)c2ccccc2)CC1	5.0%	7.0	9.0	i
CCN1CCCC1CNC(=O)c1ccc(CS(=O)(=O)c2ccccc2C)o1 (stereo not drawn)	5.0%	0.0	16.0	i
O=C(Nc1ccc(OC(F)(F)F)cc1)C1CCCN(S(=O)(=O)c2cccnc2)C1 (stereo not drawn)	6.0%	7.0	11.0	i
COc1ccc(CN2CCN(c3ncccn3)CC2)c(OC)c1	22.0%	49.0*	16.0	i
SMILES	NADH coupling	Spn MK inh	PMK inhibit	DPM-DC inhibit
CCc1nn(C(C)C(=O)NCCc2ccc(OC)c(OC)c2)c(=O)c2cc3occc3n12 (stereo not drawn)	11.0%	7.0	26.0*	i
COc1cccc(-c2nc(Cc3ccc(OC)c(OC)c3)no2)c1	5.0%	9.0	5.0	i
O=C(CSc1ncn[nH]1)Nc1ccc(Cl)c(Cl)c1	7.0%	12.0	9.0	i
CCOc1ccc(-n2c(-c3ccco3)n[nH]c2=S)cc1	25.0%	60.0*	11.0	i
C#C[C@]1(O)CC[C@H]2[C@@H]3CCc4cc(O)ccc4[C@H]3CC[C@@]21C	1.0%	4.0	0.0	i
CN(C)c1ccc(-c2nc3ccccc3n2C)cc1	13.0%	0.0	25.0*	.
COCCn1cc(C(=O)NCCCN2CCC(C)CC2)c2c3ccccc3n(C)c2c1=O	8.0%	0.0	15.0	+
CCc1ccc(CCC(=O)Nc2ccc(C)c(C)c2)o1	5.0%	10.0	10.0	+
Cc1ccc(Cl)cc1N1CCN(Cc2nnnn2C2CCCCC2)CC1	8.0%	0.0	25.0*	i
O=S(=O)(Nc1cccc2ncccc12)c1cccs1	6.0%	0.0	16.0	+
COc1ccc(CN2C(=O)c3cccnc3C2Nc2cc(Cl)ccc2OC)cc1 (stereo not drawn)	17.0%	83.0*	14.0	i
OC1CCCN(Cc2ccc3c(c2)Cc2ccccc2-3)C1 (stereo not drawn)	14.0%	9.0	33.0*	i
